According to PubChem BioAssay (EPA / NIEHS):
The source made the active and inactive calls. The calls were made as follows: active = hit-call score of the fitted dose curve at least 0.9, where 1 is the maximum; inactive = score below 0.9.

What follows are compounds tested on solute carrier (SLCO1B1), SLCO1B1 (gene 10599) (assay: LTEA_HepaRG_SLCO1B1: Life Technologies and Expression Analysis (LTEA) Assay for solute carrier (SLCO1B1) using HepaRG (AID 2283530)). Settings: mRNA level, 48 h; actives raise or lower the signal.
Procedure: LTEA_HepaRG is a cell based, multiplexed-readout assay that uses HepaRG, a human liver cell line, with measurements taken at 48 hours after chemical dosing on a 96-well plate.LTEA_HepaRG_SLCO1B1 is one of 102 assay component(s) measured in the LTEA HepaRG cell culture assay. It is a marker of NR mediated transport.Data from the assay component LTEA_HepaRG_SLCO1B1 was analyzed into 1 endpoint. This assay endpoint, LTEA_HepaRG_SLCO1B1, was analyzed with bidirectional fitting relative to DMSO as the negative control and baseline of activity. Using a type of inducible reporter, measures of mRNA induction for gain or loss-of-signal activity can be used to understand regulation of transcription factor activity. To generalize the intended target to other relatable targets, this assay endpoint is annotated to the transporter intended target family, where the subfamily is organic anion transporter.
A total of 1060 chemcials from the ToxCast library were tested in eight-point concentration-response experiments. Cell culture and cytotoxicity assays were conducted at Thermo Fisher Scientific's Custom Services facility (Madison, WI). A single lot of human HepaRG cells (Thermo Fisher Scientific, Frederick, MD) was used for the cell culture experiments. 96-well format collagen type I coated plates of human HepaRG cells were prepared using established methods. Briefly, cryopreserved HepaRG cells were thawed, plated at a density of approximately 100,000 cells/well in HepaRG Thaw, Plate, and General Purpose media (HPRG770, Thermo Fisher Scientific), and incubated for 48 hours. 0.5% DMSO was selected as vehicle control to balance the requisite need of DMSO in HepaRG cultures to maintain differentiation (for example, baseline metabolism, proportions of hepatocytes vs. cholangiocytes), while enabling further hepatic receptor pathway activation (for example, PXR and CAR) in response to chemical exposure. 48 hours after plating, the culture medium was replaced with HepaRG Serum-Free Incudtion Media. Cells were exposed to each test chemical in duplicate and maintained in CO2 incubators for another 48 hours. Chemical plates were thawed to room temperature and 200x concentrations of treatment groups were prepared. 8-point conentration-reponse curves were made with the highest exposure at 100 uM, followed by half-log dilutions, all in 0.5% DMSO. Each test plate contained variouse controls, induction positive controls (1mM phenobarbital), cytotoxicity positive controls ([…] aflatoxin B1), vehicle controls (0.5% DMSO), and total lysis controls (0.5% DMSO). Cell morphology images were taken using an Essen IncuCyte FLR automated microscope, with six 96-well plates imaged in about 24 minutes. Images were captured and exported and JPEG files. Spent culture media was transfered to black-well plates for the LDH assay, and remaining media was sorted at -80 C for later use. Cells were treated with RLT buffer and frozen until shipped for gene expression analysis. Total RNA was isolated from the cell suspension in 75 uL of Buffer RLT (Qiagen, Germantown, MD 20874) by Quintiles/Expression Analysis (Durham, NC) using a custom isolation procedure. Total RNA from each plate well was transferred to a preamplification plate. Fluidigm's 96.96 Dynamic ArrayTM (Fluidigm, Amsterdam, the Netherlands) technology was used for gene expression analyses by quantitative reverse transcription polymerase chain reaction (qRT-PCR, performed by Quintiles/Expression Analysis, Durham, NC)89. Standard TaqManTM Assays (Applied Biosystems/ThermoFisher Scientific, Foster City, CA) were used to assess the expression of 93 genes selected based on their selectivity and sensitivity to important hepatic receptors known to be modulated by environmental chemicals; importance in human hepatocyte functionality; and hepatotoxicity. […]

Compound	outcome	AC50
CC[C@H](C)C(=O)O[C@H]1C[C@H](O)C=C2C=C[C@H](C)[C@H](CC[C@@H](O)C[C@@H](O)CC(=O)O)[C@H]21	inactive	
CC(C)CC(C)O (stereo not given)	inactive	
CCn1nc(C)c2c1C(=O)NCC(c1ccc(O)cc1)=N2	inactive	
CC(C)CCCCCCOC(=O)C1CCCCC1C(=O)OCCCCCCC(C)C (stereo not given)	inactive	
CCCCCCCCN(C)C	inactive	
c1ccc2cc3ccccc3cc2c1	inactive	
NC(N)=O	inactive	
C[C@@H](Oc1ccc(CNC(=O)c2cccnc2Oc2ccc3c(c2)OCO3)c(F)c1)C(=O)O	inactive	
CC(=O)c1ccccc1	inactive	
NC(=O)N1c2ccccc2C=Cc2ccccc21	inactive	
CCCOc1ccc(S(=O)(=O)N2CCN(CC)CC2)cc1-c1nc2c(CC)n(Cc3ccccn3)nc2c(=O)[nH]1		50 µM (active)
O=S(=O)(O)c1ccc(N=Nc2c(O)ccc3cc(S(=O)(=O)O)ccc23)cc1	inactive	
CNC(C)=O	inactive	
COS(C)(=O)=O	inactive	
OC[C@H]1O[C@@](CO)(O[C@H]2O[C@H](CO)[C@@H](O)[C@H](O)[C@H]2O)[C@@H](O)[C@@H]1O	inactive	
OCCNCCO	inactive	
COCc1nnc(-c2ccc[n+]([O-])c2)n1-c1c(Cl)c(Cl)cc2[nH]c(=O)c(=O)[nH]c12	inactive	
CC1(C)C(=O)N(Cl)C(=O)N1Cl	inactive	
Cc1ncc([C@@H](CCCCCCc2ccc3c(n2)NCCC3)CC(=O)O)cn1	inactive	
CCCc1ccccc1	inactive	

Compound	outcome	AC50
OC(CCl)CCl	inactive	
OCc1ccccc1	inactive	
CCOc1ccc2[nH]cc(C(=O)NCc3ccccc3)c(=O)c2n1	inactive	
Cc1nccn1-c1ccc(Sc2cccc(C3(C(N)=O)CCOCC3)c2)cc1		13.6 µM (active)
Cc1ccc(S(=O)(=O)NC(=O)NN2CCCCCC2)cc1	inactive	
CC(C)C(=O)Nc1ccc([N+](=O)[O-])c(C(F)(F)F)c1		63.6 µM (active)
NC(=O)N(O)[C@@H]1COc2cc(OCc3ccccc3)ccc21	inactive	
CCCCCCCCCCCCCCCCOS(=O)(=O)O	inactive	
CCCCN1C(=O)[C@@H]([C@H](O)C2CCCCC2)NC(=O)C12CCN(Cc1ccc(Oc3ccc(C(=O)O)cc3)cc1)CC2		1.92 µM (active)
CCCCCCCCCCCCCCO	inactive	
OCC(CO)(CO)CO	inactive	
CCc1cccc(CC)c1N	inactive	
CCCCC(CC)C(=O)OCCOCCOCCOC(=O)C(CC)CCCC (stereo not given)	inactive	
CCOC(N)=O	inactive	
CCc1ccc(O)c(C(C)(C)C)c1	inactive	
O=c1[nH]cnc2c1ncn2[C@H]1CC[C@@H](CO)O1	inactive	
NC(=O)NN=Cc1ccc([N+](=O)[O-])o1	inactive	
OC(Cn1cncn1)(Cn1cncn1)c1ccc(F)cc1F	inactive	
NNC(=O)c1ccncc1	inactive	
Cc1nc(-c2ccccn2)ncc1C(=O)Nn1cc(C)c2cc(F)ccc21	inactive	
